Data on 15 compounds can be found in ChEMBL document CHEMBL2218924, “A broad activity screen in support of a chemogenomic map for kinase signalling research and drug discovery” (Biochem J, 2013).

For assay [1], the target named is T1, CDK9/cyclin T1 (Homo sapiens) (UniProt O60563+P50750). The settings on record: at 1 µM.
The target in assay [2] is T1, CDK9/cyclin T1 (Homo sapiens). Particulars: at 10 µM.
The target in assay [3] is T2, Serine/threonine-protein kinase Chk1 (Homo sapiens) (UniProt O14757).
T2 sequence (whole entry): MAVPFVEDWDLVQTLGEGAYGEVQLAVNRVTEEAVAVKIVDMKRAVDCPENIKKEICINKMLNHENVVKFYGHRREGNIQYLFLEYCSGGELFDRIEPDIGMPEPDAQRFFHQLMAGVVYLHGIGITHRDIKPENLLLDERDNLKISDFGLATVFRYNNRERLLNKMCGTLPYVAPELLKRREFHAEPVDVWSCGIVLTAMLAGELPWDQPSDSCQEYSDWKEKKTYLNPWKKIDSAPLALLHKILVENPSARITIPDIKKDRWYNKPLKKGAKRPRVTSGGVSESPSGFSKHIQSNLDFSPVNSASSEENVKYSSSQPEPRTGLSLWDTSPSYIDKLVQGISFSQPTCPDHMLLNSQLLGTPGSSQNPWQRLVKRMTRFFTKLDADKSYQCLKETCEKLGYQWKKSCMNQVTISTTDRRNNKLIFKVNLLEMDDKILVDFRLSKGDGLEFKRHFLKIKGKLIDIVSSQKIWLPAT
The settings on record: at 1 µM.

Assay [4] deals with T2, Serine/threonine-protein kinase Chk1 (Homo sapiens). Particulars: at 10 µM.
Assay [5] addresses Serine/threonine-protein kinase Chk2 (Homo sapiens) (UniProt O96017). Particulars: at 1 µM.
Assay [6] has the same target. Particulars: at 10 µM.
The target of assay [7] is Casein kinase I isoform delta (Homo sapiens) (UniProt P48730). The settings on record: at 1 µM.
In assay [8] the target is Casein kinase II subunit alpha' (Homo sapiens) (UniProt P19784). The settings on record: at 1 µM.
The target is the same in assay [9]. The settings on record: at 10 µM.
The target in assay [10] is Dual specificity protein kinase CLK3 (Homo sapiens) (UniProt P49761). Particulars: at 1 µM.
For assay [11] the target is unchanged. The settings on record: at 10 µM.
The target of assay [12] is Casein kinase I isoform gamma-1 (Homo sapiens) (UniProt Q9HCP0). Particulars: at 1 µM.
Assay [13] has the same target. Particulars: at 10 µM.
Assay [14] has as its target Casein kinase I isoform delta (Homo sapiens) (UniProt P48730). Particulars: at 10 µM.
For assay [15], the target named is T3, Casein kinase II (Homo sapiens) (UniProt P67870+P68400+P19784). Particulars: at 1 µM.
Assay [16] concerns the target T3, Casein kinase II (Homo sapiens). Particulars: at 10 µM.
For assay [17], the target named is Dual specificity protein kinase CLK2 (Homo sapiens) (UniProt P49760). The settings on record: at 1 µM.
The target is the same in assay [18]. Particulars: at 10 µM.
In assay [19] the target is Tyrosine-protein kinase CSK (Homo sapiens) (UniProt P41240). The settings on record: at 1 µM.
Assay [20] has the same target. The settings on record: at 10 µM.

Sequence of Serine/threonine-protein kinase Chk2 (Homo sapiens) (O96017 whole entry): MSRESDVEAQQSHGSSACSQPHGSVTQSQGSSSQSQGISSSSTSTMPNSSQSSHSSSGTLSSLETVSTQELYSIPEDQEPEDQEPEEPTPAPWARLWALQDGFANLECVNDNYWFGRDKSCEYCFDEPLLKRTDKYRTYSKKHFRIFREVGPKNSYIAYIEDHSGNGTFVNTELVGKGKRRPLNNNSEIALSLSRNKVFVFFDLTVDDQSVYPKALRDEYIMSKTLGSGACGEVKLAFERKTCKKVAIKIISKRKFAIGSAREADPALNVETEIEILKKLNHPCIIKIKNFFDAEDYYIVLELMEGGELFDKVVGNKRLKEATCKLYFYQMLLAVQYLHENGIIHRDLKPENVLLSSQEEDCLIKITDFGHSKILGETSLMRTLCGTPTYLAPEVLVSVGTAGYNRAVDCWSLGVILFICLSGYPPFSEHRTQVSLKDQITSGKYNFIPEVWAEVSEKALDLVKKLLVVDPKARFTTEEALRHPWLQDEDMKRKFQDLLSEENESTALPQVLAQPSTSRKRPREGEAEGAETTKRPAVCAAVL
Sequence of Dual specificity protein kinase CLK3 (Homo sapiens) (P49761 whole entry, looked up): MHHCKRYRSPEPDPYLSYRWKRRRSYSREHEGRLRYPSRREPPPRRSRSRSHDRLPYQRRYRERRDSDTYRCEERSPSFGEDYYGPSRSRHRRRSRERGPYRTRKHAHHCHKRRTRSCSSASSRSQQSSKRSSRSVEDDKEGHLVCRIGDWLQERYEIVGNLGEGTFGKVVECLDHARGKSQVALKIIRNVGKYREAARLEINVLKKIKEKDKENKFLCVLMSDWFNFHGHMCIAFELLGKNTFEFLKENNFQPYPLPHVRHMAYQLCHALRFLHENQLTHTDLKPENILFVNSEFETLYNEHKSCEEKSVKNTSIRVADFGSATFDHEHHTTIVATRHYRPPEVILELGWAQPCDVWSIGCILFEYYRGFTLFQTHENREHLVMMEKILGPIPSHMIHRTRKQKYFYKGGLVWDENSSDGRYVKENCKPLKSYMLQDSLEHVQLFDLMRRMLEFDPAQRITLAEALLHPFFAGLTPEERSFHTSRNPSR
Sequence of Dual specificity protein kinase CLK2 (Homo sapiens) (P49760 whole entry, looked up): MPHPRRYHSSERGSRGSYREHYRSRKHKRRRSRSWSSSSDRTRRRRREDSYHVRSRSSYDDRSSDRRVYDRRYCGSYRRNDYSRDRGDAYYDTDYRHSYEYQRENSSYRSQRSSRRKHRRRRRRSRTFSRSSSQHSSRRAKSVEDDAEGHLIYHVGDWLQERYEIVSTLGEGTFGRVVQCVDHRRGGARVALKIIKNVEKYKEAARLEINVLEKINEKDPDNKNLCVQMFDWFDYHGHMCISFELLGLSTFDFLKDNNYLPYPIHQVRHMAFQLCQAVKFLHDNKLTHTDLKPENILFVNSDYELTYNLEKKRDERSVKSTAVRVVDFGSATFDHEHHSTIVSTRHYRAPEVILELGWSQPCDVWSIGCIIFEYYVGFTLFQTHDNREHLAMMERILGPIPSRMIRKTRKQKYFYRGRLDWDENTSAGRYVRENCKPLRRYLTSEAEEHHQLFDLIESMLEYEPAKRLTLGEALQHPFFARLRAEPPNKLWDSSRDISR
T3 sequence (P19784 whole entry, looked up): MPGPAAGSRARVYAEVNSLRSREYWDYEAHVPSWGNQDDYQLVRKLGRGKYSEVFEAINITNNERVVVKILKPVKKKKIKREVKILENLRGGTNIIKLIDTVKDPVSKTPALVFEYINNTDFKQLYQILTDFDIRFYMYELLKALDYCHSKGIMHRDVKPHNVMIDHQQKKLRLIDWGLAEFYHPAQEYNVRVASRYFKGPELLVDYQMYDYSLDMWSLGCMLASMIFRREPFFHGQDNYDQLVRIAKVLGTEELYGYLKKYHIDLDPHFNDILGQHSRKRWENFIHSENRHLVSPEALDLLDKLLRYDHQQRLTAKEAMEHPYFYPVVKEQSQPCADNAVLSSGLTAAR
T3 sequence (P67870 whole entry, looked up): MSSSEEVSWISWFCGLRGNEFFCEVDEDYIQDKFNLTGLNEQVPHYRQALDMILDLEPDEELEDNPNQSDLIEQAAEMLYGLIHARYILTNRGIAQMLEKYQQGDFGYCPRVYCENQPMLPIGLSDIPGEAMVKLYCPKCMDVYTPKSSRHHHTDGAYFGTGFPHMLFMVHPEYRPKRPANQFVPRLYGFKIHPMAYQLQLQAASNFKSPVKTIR
T3 sequence (P68400 whole entry, looked up): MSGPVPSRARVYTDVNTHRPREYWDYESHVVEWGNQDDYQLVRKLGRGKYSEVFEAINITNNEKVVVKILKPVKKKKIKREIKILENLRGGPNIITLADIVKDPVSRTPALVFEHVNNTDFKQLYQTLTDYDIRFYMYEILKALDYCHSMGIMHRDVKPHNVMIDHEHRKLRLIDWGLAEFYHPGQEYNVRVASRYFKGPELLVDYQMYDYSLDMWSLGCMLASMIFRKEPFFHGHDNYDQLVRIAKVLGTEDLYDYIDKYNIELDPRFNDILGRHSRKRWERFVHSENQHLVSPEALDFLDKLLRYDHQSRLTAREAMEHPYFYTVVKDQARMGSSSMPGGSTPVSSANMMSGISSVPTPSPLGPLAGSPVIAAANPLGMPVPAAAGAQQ
Sequence of Casein kinase II subunit alpha' (Homo sapiens) (P19784 whole entry, looked up): as the sequence (P19784 whole entry, looked up) above
Sequence of Casein kinase I isoform gamma-1 (Homo sapiens) (Q9HCP0 whole entry, looked up, canonical isoform): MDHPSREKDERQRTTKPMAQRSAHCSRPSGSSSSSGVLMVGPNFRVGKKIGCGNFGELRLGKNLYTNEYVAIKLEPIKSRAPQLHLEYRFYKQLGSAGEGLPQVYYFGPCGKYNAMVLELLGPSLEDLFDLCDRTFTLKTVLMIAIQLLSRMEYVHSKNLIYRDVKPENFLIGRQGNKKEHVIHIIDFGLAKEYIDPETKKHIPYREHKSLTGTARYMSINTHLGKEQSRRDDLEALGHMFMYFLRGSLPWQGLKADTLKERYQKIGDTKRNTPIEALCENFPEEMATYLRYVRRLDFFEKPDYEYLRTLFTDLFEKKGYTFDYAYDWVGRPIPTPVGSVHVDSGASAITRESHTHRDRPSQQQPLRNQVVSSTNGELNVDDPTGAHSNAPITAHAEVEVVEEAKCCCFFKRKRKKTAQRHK
Sequence of Tyrosine-protein kinase CSK (Homo sapiens) (P41240 2-450 limits assumed): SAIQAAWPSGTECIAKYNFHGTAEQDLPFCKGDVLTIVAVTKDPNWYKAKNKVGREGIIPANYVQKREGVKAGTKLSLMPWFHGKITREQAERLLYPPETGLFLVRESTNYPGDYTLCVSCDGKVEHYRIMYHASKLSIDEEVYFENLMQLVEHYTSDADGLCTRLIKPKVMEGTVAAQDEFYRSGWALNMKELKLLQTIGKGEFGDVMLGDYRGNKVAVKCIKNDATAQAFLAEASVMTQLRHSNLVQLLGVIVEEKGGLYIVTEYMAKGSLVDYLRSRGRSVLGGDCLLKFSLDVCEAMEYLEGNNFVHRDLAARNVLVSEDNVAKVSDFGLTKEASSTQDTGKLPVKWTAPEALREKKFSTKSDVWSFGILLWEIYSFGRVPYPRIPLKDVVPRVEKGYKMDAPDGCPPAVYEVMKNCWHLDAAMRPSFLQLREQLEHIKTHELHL
Sequence of Casein kinase I isoform delta (Homo sapiens) (P48730 whole entry, looked up, canonical isoform): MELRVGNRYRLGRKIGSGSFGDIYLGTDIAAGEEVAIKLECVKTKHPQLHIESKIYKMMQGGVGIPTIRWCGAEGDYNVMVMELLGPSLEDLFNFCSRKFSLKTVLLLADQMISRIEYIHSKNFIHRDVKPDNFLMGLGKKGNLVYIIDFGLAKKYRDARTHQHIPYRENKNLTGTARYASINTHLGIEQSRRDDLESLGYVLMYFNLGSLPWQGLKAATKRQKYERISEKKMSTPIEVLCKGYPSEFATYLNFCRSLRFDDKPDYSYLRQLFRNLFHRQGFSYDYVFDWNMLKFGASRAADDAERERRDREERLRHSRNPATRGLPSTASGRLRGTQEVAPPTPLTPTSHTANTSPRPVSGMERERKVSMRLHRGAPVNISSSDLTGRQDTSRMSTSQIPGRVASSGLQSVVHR

Take `Cc1cncc2cccc(S(=O)(=O)N3CCCN(C(=O)CN)C[C@H]3C)c12`: the residual activity (usually the signal under treatment as a percentage of the control signal) in [1] was found to be 92%; in assay [2] it was 71%; in assay [3], 88%; in [4], 93%; in [5] it was 80%; in [6], 83%. Further, the residual activity was 83% in [7]; 128% in assay [8]; 98% in assay [9]; 76% in assay [10]; 98% in [11].

`O=[N+]([O-])c1ccc(-c2nc(-c3ccc(F)cc3)c(-c3ccncc3)[nH]2)cc1`: the residual activity in assay [1] came out at 103%; in [2], 24%; in [3], 102%; in assay [4] it was 92%; in assay [5], 97%; in [6], 84%. In addition, the residual activity amounted to 75% in [12]; 88% in [13]; 4% in [14]; 100% in assay [15]; 108% in assay [16]; 114% in assay [8]. Further, the residual activity was found to be 114% in assay [9]; 122% in assay [17]; 107% in [18]; 89% in assay [10]; 87% in [11]; 108% in assay [19]. Besides, the residual activity in [20] is 105%.

Regarding `O=C1NC(=O)c2cc(Nc3ccc(F)cc3)c(Nc3ccc(F)cc3)cc21`, the residual activity came out at 100% in assay [1]; 88% in [2]; 85% in [3]; 103% in assay [4]; 84% in [5]; 77% in assay [6]. Besides, the residual activity in assay [12] worked out at 86%; in [13], 68%; in assay [7] it was 84%; in assay [14], 45%; in [15], 90%; in assay [16] it was 110%. Further, the residual activity in assay [8] was 125%; in [9], 96%; in [17], 100%; in [18], 40%; in [10], 79%; in assay [11] it was 129%. Besides, the residual activity in assay [19] is 98%; in [20], 93%.

As for `COc1cccc(-c2cc(=O)c3ccccc3o2)c1N`, the residual activity was determined as 104% in [1]; 108% in [2]; 104% in assay [3]; 90% in [4]; 85% in [5]; 72% in assay [6]. Also, the residual activity in assay [12] came to 95%; in [13], 88%; in [7], 102%; in assay [14], 87%; in assay [15], 94%; in [16], 96%. For the same compound, the residual activity in [8] is 119%; in assay [9] it was 106%; in assay [17], 116%; in [18] it was 105%; in assay [10], 90%; in [11], 71%. In addition, the residual activity in assay [19] was 104%; in assay [20], 111%.

For `CN(C)CCCn1cc(C2=C(c3c[nH]c4ccccc34)C(=O)NC2=O)c2ccccc21`, the residual activity in assay [1] turned out to be 17%; in assay [2], 3%; in assay [3], 54%; in assay [4], 17%; in assay [5] it was 52%; in assay [6] it was 16%. The residual activity in assay [12] was found to be 107%; in [7] it was 90%; in assay [14], 79%; in [15] it was 107%; in assay [16] it was 101%; in [9], 104%. Besides, the residual activity is 14% in assay [17]; 2% in assay [18]; 66% in [10]; 21% in assay [11]; 122% in [19]; 100% in assay [20].

Regarding `N#Cc1cnc2cnc(NCc3cccnc3)cc2c1Nc1ccc(F)c(Cl)c1`, the residual activity in assay [1] was 93%; in assay [2] it was 100%; in [3], 3%; in assay [4] it was 1%; in assay [5], 49%; in assay [6], 36%. Moreover, the residual activity in assay [13] amounted to 93%; in assay [7], 79%; in [14], 62%; in assay [9] it was 100%; in assay [10] it was 84%; in assay [11], 51%. Also, the values for the residual activity in assay [19] and in [20] were 93% and 75%, respectively.

As for `COc1cc2ncc(-c3ccccc3)nc2cc1OC`, the residual activity is 90% in [3]; 78% in assay [4]; 86% in assay [5]; 88% in [6]; 90% in assay [12]; 78% in [13]. Also, the residual activity in assay [7] is 72%; in [14], 39%; in assay [10] it was 92%; in [11] it was 81%; in assay [20] it was 94%.

For the compound `Nc1nc(Nc2ccc(S(N)(=O)=O)cc2)nn1C(=S)Nc1c(F)cccc1F`, the residual activity in [1] was 0%; in [2] it was -1%; in assay [3] it was 0%; in [4] it was -1%; in [5] it was 4%; in assay [6], 0%. The residual activity in [12] is 4%; in assay [13], 1%; in assay [7], 59%; in assay [14], 16%; in [15] it was 100%; in [16], 85%. Moreover, the residual activity in [8] was 95%; in assay [9], 62%; in [17], -2%; in assay [18], 2%; in assay [10], -4%; in assay [11], -5%. Moreover, the residual activity in assay [20] turned out to be 99%.

For the compound `Cc1nc2cc3nc(-c4cccs4)cnc3cc2n1C`, the residual activity is 109% in assay [1]; 102% in assay [2]; 101% in assay [3]; 108% in assay [4]; 86% in [5]; 101% in assay [6]. Moreover, the residual activity in [13] is 89%; in assay [7] it was 95%; in [14], 67%; in assay [15], 102%; in [16], 104%; in assay [8], 130%. The residual activity came to 92% in assay [9]; 114% in assay [17]; 63% in assay [18]; 99% in [10]; 53% in [11]; 110% in [19]. Besides, the residual activity in assay [20] was found to be 109%.

As to `CCN(CC)C(=O)c1ccc(Nc2nc(OCC3CCCCC3)c3nc[nH]c3n2)cc1`, the residual activity was 46% in assay [1]; 8% in assay [2]; 57% in assay [3]; 10% in assay [4]; 55% in assay [5]; 12% in assay [6]. Further, the residual activity in assay [12] turned out to be 42%; in assay [13], 7%; in assay [7] it was 71%; in [14], 34%; in assay [8], 101%; in [9], 75%. The residual activity in [17] was 25%; in [18], 6%; in assay [10], 65%; in assay [11], 20%; in assay [20], 44%.

For `c1ccc(-c2n[nH]c3c2oc2ccccc23)cc1`, the residual activity in [1] is 88%; in [2] it was 78%; in [3], 86%; in assay [4], 89%; in assay [5] it was 85%; in assay [6], 57%. The residual activity came out at 87% in assay [12]; 73% in assay [13]; 75% in [7]; 33% in assay [14]; 86% in assay [15]; 119% in assay [8]. In addition, the residual activity in assay [9] was determined as 94%; in [17] it was 91%; in assay [18] it was 80%; in [10], 86%; in assay [11], 14%.

For the compound `CO[C@H]1C[C@@H]2CC[C@@H](C)[C@@](O)(O2)C(=O)C(=O)N2CCCC[C@H]2C(=O)O[C@H]([C@H](C)C[C@@H]2CC[C@@H](O)[C@H](OC)C2)CC(=O)[C@H](C)/C=C(\C)[C@@H](O)[C@@H](OC)C(=O)[C@H](C)C[C@H](C)/C=C/C=C/C=C/1C`, the residual activity in [1] came out at 120%; in assay [2], 98%; in assay [3], 77%; in assay [5] it was 98%; in assay [6], 85%; in assay [12], 87%. Besides, the residual activity in [13] was found to be 101%; in assay [7] it was 84%; in assay [14], 109%; in assay [15], 99%; in assay [16], 98%; in [9], 105%. The residual activity was determined as 118% in assay [17]; 137% in [18]; 80% in [10]; 95% in [11]; 112% in assay [19]; 95% in assay [20].

Take `Nc1n[nH]c2nnc(-c3c(-c4ccccc4)nn4ccccc34)cc12`: the residual activity in assay [1] came out at 98%; in assay [2], 92%; in assay [3], 90%; in assay [4] it was 82%; in assay [5] it was 98%; in assay [6] it was 78%. In addition, the residual activity in [12] turned out to be 94%; in assay [13], 84%; in assay [7] it was 60%; in assay [14], 17%; in assay [15], 98%; in [16] it was 85%. Moreover, the residual activity in assay [8] is 101%; in assay [9], 92%; in assay [17], 98%; in assay [18] it was 84%; in assay [10], 84%; in [11], 90%. Also, the residual activity in assay [19] is 107%; in [20] it was 103%.

On to `Nc1cccc(-c2cc3c(Oc4cccc(O)c4)ncnc3[nH]2)c1`, for which the residual activity in [1] was 31%; in assay [2] it was 5%; in [3] it was 45%; in assay [4], 11%; in assay [5], 54%; in [6], 12%. Besides, the residual activity in assay [12] worked out at 86%; in [13], 49%; in assay [7] it was 86%; in [14], 44%; in assay [15], 101%; in assay [16] it was 105%. For the same compound, the residual activity was found to be 93% in assay [17]; 50% in [18]; 75% in [10]; 63% in assay [11]; 79% in [19]; 21% in assay [20].

With `N#C/C(=C(\N)Sc1ccc(N)cc1)c1ccccc1C(F)(F)F`, the residual activity in assay [1] stood at 81%; in assay [2], 96%; in [3], 90%; in [4] it was 86%; in assay [5], 94%; in [6], 81%. For the same compound, the residual activity is 103% in assay [12]; 87% in assay [13]; 87% in assay [7]; 82% in assay [14]; 96% in assay [15]; 99% in assay [16]. For the same compound, the residual activity in [8] came out at 108%; in [9], 104%; in assay [17], 97%; in assay [18], 94%; in [10], 95%; in assay [11], 92%. In addition, the results for the residual activity in assay [19] and in assay [20] were 106% and 87%, respectively.
